CBX7 AlphaScr – CBX7 chromodomain binding inhibitors, primary screen, biochemical, AlphaScreen; AlphaScreen His6-CBX7 / biotin-H3K27me3 peptide binding; hits give low values; AID 1224903, 2016; normalised signal (fraction of DMSO) (test concentration not listed); Chromobox protein homolog 7 (Homo sapiens), O95931; 66,000 compounds, 1.1% hits; in the data active = normalised signal below about 0.5
Target sequence (O95931 whole entry, looked up): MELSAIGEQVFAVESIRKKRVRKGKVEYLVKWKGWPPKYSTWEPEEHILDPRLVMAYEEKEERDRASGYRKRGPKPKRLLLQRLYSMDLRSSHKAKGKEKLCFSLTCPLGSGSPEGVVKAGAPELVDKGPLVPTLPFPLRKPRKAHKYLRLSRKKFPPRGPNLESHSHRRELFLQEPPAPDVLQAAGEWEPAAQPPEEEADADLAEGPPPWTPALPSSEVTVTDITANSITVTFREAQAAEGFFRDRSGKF
The depositor's hits bear a star; ! = a repeat was not active. This excerpt belongs to a sample that is enriched for hits.

SMILES	CBX7 AlphaScr
CCN(CC)c1ccc(Nc2nc(-c3c(C)nc4sccn34)cs2)cc1	0.1*
Cc1ccc(Nc2nnc(-c3ccc(C(=O)NCCO)cc3)c3ccccc23)cc1	1
CCCCc1nc(N2CCC(C)CC2)c(C#N)c2c1COC(C)(C)C2	1.2
CCOC(=O)c1cnc2ccc(OCC)cc2c1N1CCN(Cc2ccccc2)CC1	0.5*
COc1ccc(CSc2ncnc3nc[nH]c23)cc1	1
Brc1ccc(-c2cnc3ccccc3n2)cc1	1.1
CCOC(=O)c1c(NC(=O)COc2ccccc2)sc(C(=O)Nc2ccccc2OC)c1C	1
Fc1ccc(-c2[nH]c(-c3c[nH]c4ccccc34)nc2-c2ccccc2)cc1	0.42*
CSCC[C@@H](C(=O)Nc1ccc2c(c1)OCO2)N1Cc2ccccc2C1=O	0.62
Cn1nc(-c2ccc(C(=O)N3CCC(Cc4ccccc4)CC3)cc2)c2ccccc2c1=O	0.92
OCCCc1nc2ccccc2n1CCOc1ccc(Cl)cc1	0.9
COc1ccccc1NC(=O)CSc1nccn1-c1ccc(Cl)cc1	0.51
Cc1ccc(-n2c(Cc3cccn3C)nnc2SCC(=O)NCCc2ccccc2)cc1	0.9
COc1ccc(-c2cn(-c3ccc(Cl)cc3)c(SCC(=O)Nc3cccc(C)c3)n2)cc1OC	0.53
CC(C)c1ccc(C(c2ccccc2)N2CCN(C(=O)CCc3c[nH]c4ccccc34)CC2)cc1 (centres undefined)	0.59
CCOC(=O)c1ccc(NC(=O)CSc2nnc(-c3cccnc3)o2)cc1	1
COc1ccc(OC)c(NC(=O)c2c(NCc3cccs3)sc3c2CCC3)c1	0.95
Cc1ccc(C)c(N2CCN(C(=O)CCCN3C(=O)CSc4ncccc43)CC2)c1	0.97
O=C(Nc1ccc2nc(SCC(=O)N3CCOCC3)sc2c1)c1ccccc1Br	0.95
Cc1cccc(CSc2nc3ccncc3n2CC(=O)Nc2cccc(F)c2)c1	0.81
COc1ccc(CCNC(=O)C2CCN(S(=O)(=O)c3cccc4cccnc34)CC2)cc1OC	1
O=C(NCc1ccccc1Cl)c1csc2c1CCCC2	1.1
Cc1ccccc1OCc1nc(C#N)c(N2CCCCCC2)o1	0.47*
COc1ccc(-c2cn(-c3ccc(F)cc3)c(SCC(=O)Nc3cc(F)ccc3F)n2)cc1OC	0.88
O=C1c2ccccc2C(=O)N1CC(O)COCc1ccccc1 (centres undefined)	1
SMILES	CBX7 AlphaScr
Cc1ccc(-c2noc(CN3CCC(C)CC3)n2)cc1	1.1
COc1ccc(CNc2ccc3c(c2)ncn3C)c(OC)c1	0.96
CCC(Cc1ccccc1)NC(=O)c1ccc2c(c1)NC(=O)C1CCCN21 (centres undefined)	0.81
O=C(C1CCC1)N1CCc2cc(S(=O)(=O)N3CCN(Cc4ccc5c(c4)OCO5)CC3)ccc21	0.95
CCOc1ccc(NC(=O)c2c(NCc3cccs3)sc3c2CCCCC3)cc1	0.44*
CCOC(=O)N1CCC(NC(=O)c2cccc3c2C(=O)N(c2ccc(OC)cc2)C3)CC1	0.47*
COCCCNC(=O)c1ccc2c(c1)nc(C)n2-c1ccc(Br)cc1	1.1
CC(=O)Nc1ccc(Nc2nc(-c3sc(NC(=O)c4ccccc4)nc3C)cs2)cc1	1
COc1ccc(-c2noc(-c3ccc(Br)cc3)n2)cc1OC	1.3
CC(C)(C)c1ccc(C(=O)Nc2ccc3oc(-c4ccccc4)nc3c2)cc1	0.95
CC(C(=O)NCCCN1CCOCC1)n1ncc2ccccc21 (centres undefined)	1.1
O=C1C2=C(Nc3ccccc3SC2c2ccc3c(c2)OCO3)c2ccccc21 (centres undefined)	0.35*
O=C(Nc1nnc(-c2ccccc2)o1)c1ccc(F)c(S(=O)(=O)N2CCOCC2)c1	0.12*!
CCn1c(SCC(=O)NCCc2ccc(OC)c(OC)c2)nnc1-c1c[nH]c2ccccc12	1
Fc1cccc(CSc2nc3ccncc3n2Cc2ccccc2Cl)c1	0.99
COc1c(-c2cc(-c3ccccc3)n[nH]2)c(O)c(OC)c2occc12	0.65
CCCN(CCC)CCCNC(=O)c1cnn2c(C)c(Cc3ccccc3)c(C)nc12	0.95
Cc1ccccc1-c1nc(CS(=O)(=O)CC(=O)N2CCN(Cc3ccccc3)CC2)c(C)o1	0.69
CCOC(=O)c1cnc2c(C)cc(Cl)cc2c1Nc1cccc(C(=O)O)c1	0.76
COc1ccc(-c2csc(Nc3ccccc3OC)n2)cc1Br	0.81
COc1ccc(CN2C(=O)c3cccnc3C2Nc2ccc(Br)cc2F)cc1 (centres undefined)	0.19*
CC(C(=O)NCCc1ccccc1)C1Sc2ccccc2N(Cc2ccc(F)cc2Cl)C1=O (centres undefined)	1
COc1ccc(Cc2noc(-c3cc(-c4ccc(Cl)cc4)nc4ccccc34)n2)cc1	1.2
CC(=O)Nc1nc(C)c(-c2csc(Nc3ccccc3)n2)s1	0.51
CCc1ccc2c(c1)c(=O)c(S(=O)(=O)c1ccc(F)cc1)cn2CC(=O)Nc1cccc(C)c1	0.92
Cc1ccccc1C(=O)Nc1sc2c(c1C(=O)N1CCOCC1)CCCC2	0.81
COc1ccc(OC)c(Nc2nc(-c3sc(C)nc3C)cs2)c1	0.84

Assay outcomes: PubChem, Bradner/Qi Labs at DFCI
